Screening data as filed in PubChem BioAssay.
This is a sample that favours compounds with a hit; in the whole collection about 10% have one here.
JMJD2A Tudor inh: blocks the human JMJD2A Tudor domain | O75164 | Potency, µM (top dose mostly 114 µM), inactives show top-dose activity change, negative = inhibition, usual class: inhibitors | AID 504339 | 4.4% of 390,000 active | AlphaScreen JMJD2A-Tudor / H3K4me3 peptide binding; also: % is scaled to controls: 0 for no effect and ±100 for the full control effect; nearly all actives have a fitted effect of over 50% in size
BAZ2B block: BAZ2B (human) inhibition. Potency, µM (titrated, usually from 114 µM), for the others: at the top dose activity change, negative = inhibition, usual class: inhibitors. 4.4% of 360,000 active. AlphaScreen BAZ2B-H3K14Ac peptide displacement; also: % is scaled to controls: 0 for no effect and ±100 for the full control effect; nearly all actives have a fitted effect of over 60% in size
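AlphaScreen displacement of biotin-H3(5-23)K14Ac peptide (50 nM final) from BAZ2B (50 nM final) in PBS pH 7.4, 0.01% Tween-20; complex preformed 30 min RT, then compounds (top 110 uM) 30 min RT, beads 20 min dark.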
HP1b binding inh: HP1-beta chromodomain-methylated histone interaction inhibition; P83916; AlphaScreen HP1-beta / biotin-H3K9me3 peptide binding; Potency, µM (titrated, usually from 114 µM), for inactives: at the top dose activity change, negative = inhibition, hits mostly inhibitors; 0.56% of 390,000 active; also: nearly all actives have a fitted effect of over 70% in size
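Compound inhibition of the preformed complex between 50 nM HP1-beta and 50 nM biotinylated H3K9me3 peptide was read by AlphaScreen. Buffer was PBS pH 7.4 with 0.01% Tween-20. Incubations ran 30 min at room temperature, with 10 ug/mL donor/acceptor beads.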
L3MBTL1 block: L3MBTL1 (human) inhibition; 0.66% of 230,000 active; Potency, µM (top dose mostly 57.1 µM), for the others: top-dose activity, negative = inhibition, hits mostly inhibitors; AlphaScreen L3MBTL1–H3K9me1 peptide binding; also: % is scaled to controls: 0 for no effect and ±100 for the full control effect; nearly all actives have a fitted effect of over 60% in size
Target sequence (Q9Y468 whole entry, looked up): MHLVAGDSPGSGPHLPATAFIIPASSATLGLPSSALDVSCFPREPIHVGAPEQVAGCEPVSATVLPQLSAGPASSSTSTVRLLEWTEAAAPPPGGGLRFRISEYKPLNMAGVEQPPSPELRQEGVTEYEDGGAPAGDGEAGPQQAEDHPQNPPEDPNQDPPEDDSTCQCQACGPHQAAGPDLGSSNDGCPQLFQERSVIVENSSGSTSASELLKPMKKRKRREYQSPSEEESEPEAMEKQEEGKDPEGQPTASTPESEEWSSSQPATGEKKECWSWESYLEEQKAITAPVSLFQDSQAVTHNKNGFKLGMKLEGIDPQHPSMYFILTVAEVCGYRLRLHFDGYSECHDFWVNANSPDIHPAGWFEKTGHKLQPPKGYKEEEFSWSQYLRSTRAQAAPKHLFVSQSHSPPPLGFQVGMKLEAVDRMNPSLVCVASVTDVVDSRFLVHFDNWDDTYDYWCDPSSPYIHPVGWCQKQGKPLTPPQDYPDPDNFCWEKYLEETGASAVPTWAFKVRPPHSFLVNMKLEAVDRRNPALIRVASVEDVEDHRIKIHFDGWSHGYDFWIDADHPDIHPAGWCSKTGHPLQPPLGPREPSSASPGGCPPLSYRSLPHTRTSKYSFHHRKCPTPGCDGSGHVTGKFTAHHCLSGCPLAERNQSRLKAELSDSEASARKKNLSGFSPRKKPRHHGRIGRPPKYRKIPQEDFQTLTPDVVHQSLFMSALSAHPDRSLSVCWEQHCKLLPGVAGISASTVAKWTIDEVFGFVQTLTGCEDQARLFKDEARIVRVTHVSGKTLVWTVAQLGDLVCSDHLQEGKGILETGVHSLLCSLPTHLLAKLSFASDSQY
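AlphaScreen proximity signal between nickel-chelate acceptor and streptavidin donor beads (final 10 ug/mL) reports binding of 50 nM L3MBTL1 to 75 nM biotin-H3 K9me1 peptide; complex incubated with compounds 30 min at room temperature; cefsulodin titration as control.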
G9a inh: G9a (human) methyltransferase inhibition; G9a H3K9 monomethylation, AlphaScreen, 2 h; 8.8% of 350,000 active; Potency, µM (doses to about 102 µM), inactives show at the top dose activity, negative = inhibition, actives largely listed as inhibitors; Q96KQ7; also: % is scaled to controls: 0 for no effect and ±100 for the full control effect; nearly all actives have a fitted effect of over 75% in size
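Methyltransferase reactions run at room temperature for 2 h (20 nM enzyme, 500 nM biotin-H3K9 peptide, 20 uM SAM) after a 15 min compound preincubation; product detected by AlphaScreen beads and anti-H3K9me1 antibody.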
GLS inhibitor: inhibitors of human glutaminase (GLS) | O94925 | GLS enzymatic activity, qHTS titration | Potency, µM (titrated, usually from 45.5 µM), without a hit: at the top dose activity change, negative = inhibition, hits mostly inhibitors | 0.21% of 410,000 active | AID 624170; also: % is scaled to controls: 0 for no effect and ±100 for the full control effect
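hKGA; 45 mM KH2PO4 pH 8.2 + 0.02% Tween-20; cpd via pin tool; 1 mM Gln soln; GluOx/HRP/Amplex Red; RT 30 min; fluor. t0 & final.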
Numbers without * were called inactive; ? = inconclusive; . = no result shown; [ ] = remark or other dose. Calls follow the shape of the dose curve; as a rule, active = well fitted curve in the direction sought with a large enough effect; inconclusive = small, poorly fitted or top-dose-only effect, or another doubt; inactive = no such curve, though single readings can be large; an effect the other way counts as inactive or inconclusive. Potency is read from the fitted curve at half-maximal effect.

SMILES	JMJD2A Tudor inh	BAZ2B block	HP1b binding inh	L3MBTL1 block	G9a inh	GLS inhibitor
C/C(=N\Nc1ccc(Cl)c(Cl)c1)c1ccc(-n2ccnc2)cc1	-31.2%	?	13.3%	-15.6%	11.2µM*	10.9%
COc1ccc(CNC(=O)C2CC=CCC2C(=O)O)cc1OC (configuration not stated)	-1.5%	16.6%	14.7%	5.8%	23.5%[59 µM]	7.2%
COc1cc(/C=C2\C(=N)N3N=CSC3=NC2=O)ccc1OS(=O)(=O)c1ccccc1[N+](=O)[O-]	-29.9%	-13.6%	-3.2%	.	.	-18.4%
CCOC(=O)c1c(S(=O)(=O)N2CCC(C(=O)Nc3ccc(C)cn3)CC2)c(C)n(C)c1C	-11.7%	-3.4%	12.8%	.	-36.6%[59 µM]	-2.6%
CCOC(=O)c1ccc(N=c2ssnc2Cl)cc1	14.1µM*	28.2µM*	7.94µM*	.	1.78µM*	12.6µM*
CCCOc1ccc(N2C(=O)CC(N3CCC(C(=O)OCC)CC3)C2=O)cc1 (configuration not stated)	-20.5%	-1.1%	28.9%	7.4%	50.1µM*	-1.4%
CC(C)(C)c1nn(-c2ccccc2)c2[nH]c(=O)c(CNc3ccc4c(c3)OCCO4)cc12	39.8µM*	1.12µM*	?	.	35.5µM*	15.5%
Cc1cc(=O)[nH]c(-n2[nH]c3c(c2=O)CCCC3)n1	2.24µM*	12.6µM*	22.3%	-2.8%	-46.9%[59 µM]	-0.1%
Cn1nnnc1Sc1ncnc2scc(-c3cccc([N+](=O)[O-])c3)c12	-27.4%	.	.	.	.	.
CC(C)NC(=O)NC(=O)CSc1ccc(S(=O)(=O)N2CCOCC2)cn1	9.6%	34.0%	22.1%	2.6%	44.7µM*	1.2%
COc1ccccc1C(=O)Nc1nc2ccccc2s1	-4.3%	38.4%	39.2%	34.0%[2.29 µM]	5.3%[0.501 µM]	-5.6%
CCOc1ccc(C2NC(=O)C(C#N)=C(S)N2c2ccc(OC)cc2)cc1OC (configuration not stated)	-23.2%	9.8%	13.3%	24.7%	?	21.7%
Nc1c(C(=O)c2ccccc2)sc2nsc(SCCN3CCCC3)c12	79.4µM*	?	-3.9%	-6.8%	.	5.6%
CCc1nnc(N/N=C/c2ccccc2Cl)n1N	89.1µM*	?	15.8%	-7.1%	22.2%[0.501 µM]	?
COc1ccc(N(C(=O)c2ccc(C(C)(C)C)cc2)S(=O)(=O)c2ccc(Cl)cc2)cc1	-18.0%	-8.4%	17.9%	.	3.2%[59 µM]	-1.4%
O=C(COc1ccc(F)cc1)OCc1cc(=O)n2nc(C3CCCCC3)sc2n1	-10.0%	-10.3%	15.4%	.	9.9%[59 µM]	-2.2%
COc1ccc(CN2CCNC(=O)C2CC(=O)NC2CCOCC2)cc1C (configuration not stated)	-16.4%	-22.2%	45.3%	.	39.8µM*	-0.7%
CCC(=O)N1CCN(c2ccc(NC(=O)COc3ccc(C)cc3C)cc2)CC1	-35.2%	?	-19.1%	.	?	26.0%
O=C(CSC1=Nc2ccccc2C2=NC(CCC(=O)NC3CCCCC3)C(=O)N12)Nc1cccc(Cl)c1 (configuration not stated)	-10.3%	31.7%	80.4%	.	36.5%[59 µM]	-4.5%
C=CCn1c(CSCc2ccc(F)cc2)n[nH]c1=S	-75.3%	7.9%	1.1%	1.7%	.	-17.3%
COc1ccc2oc(-c3cccc(NC(=O)c4ccc(C#N)cc4F)c3)nc2c1	-8.2%	-32.0%	28.0%	.	5.0%[59 µM]	-3.1%
O=S1(=O)CC(O)C(N=Nc2c(O)n(Cc3ccccc3)c3ccccc23)C1 (configuration not stated)	-28.7%[11.4 µM]	?	?	-18.5%	39.8µM*	?
Cc1ccc(S(=O)(=O)N2CCC(C(=O)OC(C)C(=O)N3CCOCC3)CC2)cc1 (configuration not stated)	?	8.9%	26.4%	-2.8%	-22.2%	0.0%
COc1ccc(N2C(=S)NC3N2C(=S)NC3(C)c2ccccc2)cc1 (configuration not stated)	-23.5%	?	11.6%	-2.8%	28.2µM*	?
C1CCc2c(nnc3c2-c2nonc2CC3)C1	-2.8%	6.1%	23.1%	?	31.6µM*	-2.2%
SMILES	JMJD2A Tudor inh	BAZ2B block	HP1b binding inh	L3MBTL1 block	G9a inh	GLS inhibitor
COc1ccc(CN2CCN(C(=O)c3ccccc3C(=O)c3ccccc3)CC2)cc1F	.	.	.	.	.	9.4%
CN(C)c1ccc(CNC(=O)c2cccn2-c2nnc(N3CCCCC3)s2)cc1	?	39.8µM*	-3.2%	.	-43.3%[59 µM]	1.3%
CN(C)c1ccc(N/C(=N\S(=O)(=O)c2cccs2)c2ccccc2)cc1	44.7µM*	44.7µM*	?	?	4.47µM*	-1.4%
NCCNc1ccc(C(=O)N2c3ccccc3Sc3ccccc32)cc1[N+](=O)[O-]	?	39.8µM*	-29.1%	-5.7%	?	-6.4%
O=C1NCCCC2c3cc(O)c4ccccc4c3OC12N1CCCCC1 (configuration not stated)	.	?	.	-16.8%	3.55µM*	.
CC(=O)NC(c1ccc(Cl)cc1Cl)c1ccc2cccnc2c1O (configuration not stated)	28.2µM*	28.2µM*	-2.6%	-26.5%	.	-0.3%
Cc1ccc(Nc2c3c(nc4nncn24)CCC3)c(C)c1	-13.8%	5.5%	24.6%	.	4.3%[59 µM]	4.7%
N=c1ccn2c(n1)O[C@H]1[C@@H](O)[C@@H](CO)O[C@H]12	.	.	.	.	27.3%[12.7 µM]	.
COc1ccc(Br)cc1CN1CCN(Cc2c[nH]c3ccccc23)CC1	2.82µM*	14.1µM*	?	.	8.91µM*	-1.8%
COc1ccc2cc(/C=C3\SC(=S)NC3=O)c(N3CCOCC3)nc2c1	?	?	-32.7%	-5.1%	?	?
CCOCCCNC(=O)C(NC(=O)c1ccccc1O)c1ccc(C)cc1 (configuration not stated)	-1.0%	-2.7%	41.4%	.	5.62µM*	0.0%
CCn1c(SCC(=O)N/N=C/C=C/c2ccco2)nnc1-c1ccc(OC)cc1	-11.8%	?	16.2%	?	35.5µM*	7.3%
CCc1nnc(NCC(=O)N2CCc3ccccc32)s1	14.4%[11.4 µM]	?	-7.9%	-4.2%	14.1µM*	13.2%
Cc1ccn2c(NC3CCCC3)c(-c3cccs3)nc2c1	10µM*	?	-11.5%	-5.9%	44.7µM*	?
CCC1CCCCN1CC(=O)N1CCCc2c1c(=O)oc1ccc(OCc3ccccc3)cc21 (configuration not stated)	-35.3%	-30.3%	10.4%	.	?	0.3%
CCC(C)N(CCNC(=O)CC1Oc2ccc(C)cc2NC1=O)C1CCCCC1 (configuration not stated)	-14.1%	9.3%	36.4%	.	50.1µM*	16.3%
Cc1cc(Cl)c(OCCCNC2CCCC2)c(Br)c1	22.4µM*	?	-36.8%	1.2%	10µM*	0.3%
Cc1ccc2nc(-c3ccc4c(c3)OCCO4)cn2c1	-12.4%	-26.5%	30.3%	-12.4%	-4.9%	-9.2%
